Data: ChEMBL document CHEMBL4513216, “Probing the Open Global Health Chemical Diversity Library for Multistage-Active Starting Points for Next-Generation Antimalarials” (ACS Infect Dis, 2020)
In all, about 69,000 compounds went through this assay and about 8,600 (12%) showed an effect of 50% or more. The list comes from a sample in which strong results are over-represented; it also holds similar structures and randomly drawn compounds.

Tested on: Plasmodium berghei
Test: Screen against P. berghei liver stage (PbLuc), transformed with Luciferase, at 10uM
Format: functional, HepG2
Conditions: tested at 10 uM

SMILES	INHIBITION [%]
Cc1nc(N2CCCC2)nc2c1CCN(C(=O)C1CCC1)CC2	-21.1
CN(Cc1ccccc1)c1ncccc1CNC1CCSCC1	51.8
Cn1cc(CN2CCC[C@]3(C[C@H](Oc4ncccc4F)CO3)C2)cn1	31.5
CCN(C(=O)Nc1cccnc1OC)C1CC1	53.5
CN(Cc1ccccc1)C(=O)CCN1C[C@H](C2CC2)[C@@H](N(C)C)C1	14.9
CCC(CNC(=O)c1ccccc1OC)N1CCc2ccccc2C1 (stereo not drawn)	63.3
CSCC(=O)Nc1cccc(Oc2ccccn2)c1	-9.93
CC(NC(=O)c1cccs1)C(=O)NCc1cccnc1N1CCCCC1 (stereo not drawn)	2.26
CN(C)c1ccc(NC(=O)C2CN(Cc3ccccc3)CCO2)cn1 (stereo not drawn)	52.6
COCC(=O)N1CCC2(CC1)CC(OC)CO2 (stereo not drawn)	70.4
COc1nn(C)cc1C(=O)N1CCC(C)CC1	49.9
COc1ccccc1OCCN1CCCCC1Cn1cncn1 (stereo not drawn)	79.5
Cn1ccnc1CC1CCCN(C(=O)Cc2ccccc2)C1 (stereo not drawn)	21.9
Cn1c(C(=O)N2CCC(C(N)=O)C2)c(Cl)c2ccccc21 (stereo not drawn)	-20.5
CCOC(=O)N1CCN(C(=O)c2cc(-c3ccc(Cl)cc3Cl)on2)CC1	-6.91
Cc1cc(C(=O)N2CCC3(CC2)CC(c2cccnc2)C(=O)N3C)no1 (stereo not drawn)	-36.5
CNC(=O)[C@@H]1C[C@@H](NC(=O)CSc2ccccc2)CN1C1CCOCC1	54.6
COc1ccc(CN2CCCC(Cn3nc(C)nc3C)C2)cc1F (stereo not drawn)	-15.8
O=C(C1CCCO1)N1CCC(O)(Cn2ccc3ccncc32)CC1 (stereo not drawn)	-45.4
COc1ccc(CN2CC[C@@H](O)[C@@H]2Cc2ccccc2)cc1	-23.7
CS(=O)(=O)NC[C@H]1OC[C@@H]2CCN(CCc3ccccc3)C[C@@H]21	43.4
Cn1cc(Cl)cc1C(=O)N1CCC2(CCCN(CC3CCC3)C2=O)C1 (stereo not drawn)	19.5
c1cnc(NCc2nnn3c2CN(Cc2cccs2)CCC3)nc1	24.9
COCCn1nc(C(=O)N2CCOCC2C)ccc1=O (stereo not drawn)	47.6
CCc1csc(CNC2CCN(Cc3ccccc3)C2)n1 (stereo not drawn)	64
CS(=O)(=O)NC[C@@H]1OC[C@H]2CN(Cc3ccccc3)CC[C@H]21	-54.9

SMILES	INHIBITION [%]
CC(=O)Nc1nc(C)c(S(=O)(=O)NCCc2cccnc2)s1	13
COc1ccc(C(=O)NCCCOC(C)c2ccccc2)c(OC)c1 (stereo not drawn)	84.4
CN1CC(c2cc(O)nc(NCc3ccccc3Cl)n2)CC1=O (stereo not drawn)	30.4
O=C(CS(=O)(=O)Cc1cc(Cl)c2c(c1)OCO2)N1CCCC1	21
O=C(COCC(=O)N(c1ccccc1)c1ccccc1)N1CCCC1	-7.27
N[C@@H]1c2ccccc2C2(CCN(c3cc(C(F)(F)F)ccn3)CC2)[C@H]1O	58.8
O=C(C1CC=CC1)N1CC[C@@H](O)[C@H]1Cc1cccnc1	43
Cn1nnnc1SC1CCN(c2ccccc2Cl)C1=O (stereo not drawn)	23.9
c1cc(CN2C[C@@H]3OCCN(CC4CCCO4)[C@@H]3C2)cs1 (stereo partly drawn)	46.2
CCNC(=O)[C@@H]1C[C@H](N)CN1C(=O)c1cccc(CCC(C)(C)O)c1	17.5
c1ccc(N2CCN(Cc3cnc(C4CCCCO4)nc3)CC2)cc1 (stereo not drawn)	21.1
Cc1ccccc1CN(CCN(C)C)Cc1ncc[nH]1	3.96
CCc1cc(NCCCN(C)C2CCCC2)ncn1	-13.1
CC(C)(C(N)=O)N1CCN(C(=O)c2ccn(-c3cccc(Cl)c3)n2)CC1	-14.6
Cc1csc(N2CCN(Cc3nnsc3Cl)CC2C)n1 (stereo not drawn)	45.2
COCC1CCN(C(C(=O)O)c2c(F)cccc2OC(C)C)CC1 (stereo not drawn)	35.1
CN1CCCC(C(=O)N2CCC(Oc3ccc(C#N)cn3)CC2)C1 (stereo not drawn)	74.4
c1coc(CN2CCn3c(COCC4CC4)nnc3C2)c1	18.5
Cn1c(=O)c2sccc2n(Cc2ccccc2)c1=O	36.8
CCNc1cc2c(nn1)CCN(C(=O)c1cc3nc(C)ccc3o1)C2	35.3
CC(C)CN1C[C@H]2CCN(c3ncccn3)CC[C@H]2S1(=O)=O	-14.9
CCCc1nc(CN(CC)C(=O)c2ccc3[nH]cnc3c2)no1	30.1
COc1cc(C2CC(=O)Nc3c2nc2n3CCCC2)cc2c1OCO2 (stereo not drawn)	34
CCS(=O)(=O)N1CCc2c(cccc2NCc2nc(C)c(C)o2)C1	52.6
Cc1noc(CNc2cc3c(cc2Cl)NC(=O)CO3)n1	3.13
CC(=O)N1CCC(c2nnc3ccc(C(=O)NC(C)C)cn23)C1 (stereo not drawn)	42.6

SMILES	INHIBITION [%]
CC(=O)Nc1ncc(S(=O)(=O)N2CCC(C)CC2)s1	61.2
CCOCc1ccc(NC(=O)N2CCOC3(CCC3)C2)cc1	-1.32
CC1CCCCN1CCNC(=O)c1ccn(-c2ccccc2)n1 (stereo not drawn)	7.12
COC(=O)c1ccc(OC)c(Cn2cc(Br)cn2)c1	20.6
O=C(O)CNC(=O)Cc1csc(-c2cccc(Cl)c2)n1	44.9
Cc1nc(C(C)C)ncc1C(=O)N1CCCC(N2CCCC2)C1 (stereo not drawn)	26.8
CC(C)Cc1cc(C(=O)N2CC(OCc3ccccc3F)C2)n(C)n1	43.2
CSCC1CCN(C(=O)Cn2ncc(N3CCCCC3)cc2=O)CC1	40.7
C[C@]1(O)CN(Cc2ccc(C(=O)O)cc2)CC[C@@H]1Oc1cccc(F)c1	15.9
CNC(=O)COC(=O)c1cccc(-n2ccc(C(F)(F)F)n2)c1	40.6
O=C(Cc1cccc(F)c1)N1CCn2cc(Cn3cccn3)nc2C1	26.4
COc1c(CNC(C)c2sc(C)nc2C)c(C(C)C)nn1C (stereo not drawn)	33.7
Cn1cccc1C(=O)N1C[C@H]2CN(Cc3cccc(F)c3)C[C@H]2C1	6.27
CCCc1n[nH]c(C2CN(C(=O)CCCn3ccnc3C)CCO2)n1 (stereo not drawn)	87.2
Cn1ccnc1CN1CCC2(CC(=O)N(c3cncnc3)C2)C1 (stereo not drawn)	33.5
CN(C)C1CC2(CCN(C(=O)NC3CC3)CC2)c2ccccc21 (stereo not drawn)	61.1
Cc1ccc(S(=O)(=O)N2C[C@H]3C[C@H](NC(=O)c4cnn(C)c4)[C@H]3C2)cc1	78.5
FC(F)(F)c1nc(NC2CCCCC2)c2ccccc2n1	88.4
CC(=O)NCC(=O)N1CCn2cc(CN(C)Cc3ccco3)nc2C1	42.5
COCCN1CC(C(=O)N(C)Cc2csc(C)n2)CC1=O (stereo not drawn)	57.8
Cc1ccc2c(c1)c(C)cc(=O)n2CC(=O)O	10.775
Cc1cccc(CN2C(=O)CO[C@@H]3CN(Cc4nccn4C)C[C@H]32)c1	36.1
CNC(=O)Nc1cc(-c2ccccc2C)nn1CCO	-60
CCN(CC1CN(CCc2ccccn2)CCO1)c1cccnn1 (stereo not drawn)	-14.2
Cc1cnc(N)nc1N1CCN(CCCO)CC1	42.1
CC(C)n1cnnc1CN(C)C(=O)CCn1cnc2ccccc2c1=O	-17.6

SMILES	INHIBITION [%]
CN1CCC2(CC1)CN(C(=O)c1cnccn1)Cc1ccccc12	18.3
O=C(O)CC1COCCN1C(=O)C1(c2ccc(Cl)cc2)CCC1 (stereo not drawn)	1.74
O=C1COc2cc(C(=O)NS(=O)(=O)c3cc(Cl)ccc3Cl)ccc2N1	37.4
CC(=O)NCC(=O)Nc1cc(C)n(-c2ccc(Cl)cc2Cl)n1	50
O=C(NCCCn1cccn1)NCC(c1ccco1)N1CCCC1 (stereo not drawn)	-49.5
CCN1CCOCC12CCN(C(=O)c1ccsc1)CC2	42.1
CC(C)c1nccn1CC(=O)Nc1ccnn1C(C)C(C)C (stereo not drawn)	-5.51
CCc1cc(N(C)Cc2ccnc(C)c2)n2nc(C)c(C)c2n1	73.5
Cc1cc(C[C@@H]2COC[C@H]2NCc2ccc(Br)s2)on1	31.8
CCN(CC)S(=O)(=O)N1CCCC(c2ncc3c(n2)CCN(C)C3)C1 (stereo not drawn)	43.25
COCCN1CCc2ncnc(NC3CC3)c2CC1	-31.1
Cc1cn2c(n1)CCC(NC(=O)c1csc(C(C)C)n1)C2 (stereo not drawn)	19.5
CC(=O)Nc1nc(CS(=O)(=O)CCCc2ccccc2)cs1	-25.2
OCC1CCCCN1c1ccc(-c2nc(-c3ccccc3F)no2)cn1 (stereo not drawn)	91.8
Cc1noc(C)c1CN(Cc1cccnc1)C1CN2CCC1CC2 (stereo not drawn)	10.3
COc1ccc(C2=CCN(C(=O)C3CC(=O)N(C4CC4)C3)CC2)cc1 (stereo not drawn)	40.3
Cc1noc(C2CCCN(C(=O)c3cccc(Cl)c3)C2)n1 (stereo not drawn)	39.5
CSCc1nc(CCNC(=O)C(N)c2c(C)n[nH]c2C)cs1 (stereo not drawn)	21.2
C1CC(CN2C[C@@H]3CC[C@H]2CN(Cc2nnc(C4CC4)o2)C3)C1	27.5
Cc1cc(C)c2c(N3CCC(C(=O)N4CCOCC4)CC3)ncnc2n1	30.9
CCOc1ccnc(N2CCN(C(=O)CCc3ccncc3)CC2)n1	-17
Cc1nc(NC(=O)C2(C)CN(C)CCO2)sc1C (stereo not drawn)	4.3
CC(NC(=O)NCc1ccccc1Cl)c1ccccn1 (stereo not drawn)	-49.5
COc1ccc(C(N)=O)cc1NCc1ncc(-c2cccs2)o1	69.7
O=C(NC1CCN(c2ccccc2Br)C1)c1c[nH]nn1 (stereo not drawn)	34.2
